Results reported in PubChem BioAssay (NCI).
Compounds without any hit were thinned out: in the full panel of roughly 79,000, 15% have a hit. A number with no mark means an inactive call. The source made the active and inactive calls. Rule as the data show it: active = growth inhibition above about 70%; inactive = the rest.

Assays:
[1] = NCI Yeast Anticancer Drug Screen. Data for the rad50 strain (AID 155);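 also: 0% = growth of vehicle-only cultures of the same strain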; settings: S. cerevisiae rad50 strain growth inhibition; at 50.0 µM; active compounds read high
Summary of the method: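 Vehicle-treated cultures provide the reference for the growth inhibition reported for compound-exposed, repair-deficient yeast.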

[2] = NCI Yeast Anticancer Drug Screen. Data for the mec2-1 strain (AID 157); settings: S. cerevisiae mec2-1 strain, at 50.0 µM, active compounds read high
Summary of the method: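 Readout is yeast growth inhibition, normalised to vehicle-treated controls, in the mec2-1 strain exposed to compound.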

[3] = NCI Yeast Anticancer Drug Screen. Data for the sgs1 mgt1 strain (AID 161);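 also: 0% = growth of cultures given vehicle only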; settings: S. cerevisiae sgs1 mgt1 strain, at 50.0 µM, active compounds read high
Summary of the method: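 Percent growth inhibition was derived by comparing compound-exposed mutant yeast with vehicle-exposed cultures. The strain carries alterations in DNA damage repair.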

[4] = NCI Yeast Anticancer Drug Screen. Data for the cln2 rad14 strain (AID 165);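 also: 0% = growth equal to vehicle treated cultures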; settings: S. cerevisiae cln2 rad14 strain, at 50.0 µM, active compounds read high
Summary of the method: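 Relative to vehicle controls, growth inhibition of compound-treated cln2 rad14 yeast was recorded.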

[5] = NCI Yeast Anticancer Drug Screen. Data for the bub3 strain (AID 167); settings: S. cerevisiae bub3 mutant strain, at 50.0 µM, active compounds read high
Summary of the method: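 Mutant yeast screening strain plus compound; vehicle-treated cultures serve as the 0% inhibition reference.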

[6] = NCI Yeast Anticancer Drug Screen. Data for the mlh1 rad18 strain (AID 175); settings: S. cerevisiae mlh1 rad18 strain growth inhibition; at 50.0 µM; active compounds read high
Summary of the method: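 Test agents were incubated with a yeast strain of defined genotype (DNA damage repair defect). Inhibition of growth was derived by comparison with vehicle-exposed cultures.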

| SMILES | growth inhibition [1] | growth inhibition [2] | growth inhibition [3] | growth inhibition [4] | growth inhibition [5] | growth inhibition [6] |
| --- | --- | --- | --- | --- | --- | --- |
| Nc1ccc(S(=O)(=O)c2cnc(N)s2)cc1 | -4% | 4.25% | 27.8% | -3.25% | -11.2% | 11.4% |
| CN=C(NC)c1ccc(Cl)c(Cl)c1 | 8.1% | -5.4% | -0.9% | -31.2% | 10.9% | 11.8% |
| COC1(OC)C(N(C)C)=C(Cl)C(=O)/C1=C/C=O | 7.75% | -10.7% | -16.9% | -6.65% | 13.8% | -16.4% |
| C/C(=N\NC(N)=O)C1CCCc2ccccc21 (stereo unspecified) | 2.45% | -15.3% | -9.8% | -6.55% | -10.3% | 10.2% |
| CCOC(=O)c1c(NC(=O)CCl)ssc1=S | 15.2% | 28.4% | 42.5% | 22.8% | 4.7% | 43.6% |
| COc1ccc(N2C=Nn3c(nc4sc5c(c4c3=O)CCCC5)C2)cc1 | 9.55% | 4.2% | 0.35% | -1.9% | 4.25% | -24.4% |
| CC1CCC2(CC1)NN=c1s/c(=C\c3ccc(O)cc3)c(=O)n1N2 (stereo unspecified) | -9.3% | -1.7% | -21.9% | 8.55% | -21.2% | -19.9% |
| CCCCCCCCCCCCCCCCOP(=O)(O)OP(=O)(O)OCC1OC(n2ccc(N)nc2=O)CC1O (stereo unspecified) | -10.2% | -3.9% | 8.7% | -17.8% | 20.6% | 12.7% |
| O=C(OCc1ccccc1)c1ccccc1O | 39.1% | 16.1% | 46.1% | -16.1% | 22.8% | 57.5% |
| Fc1ccc(C(Nc2nncs2)Nc2nncs2)c(F)c1 | -0.8% | -13.8% | 12.6% | -44.1% | -35.8% | 9.7% |
| CCOC(=O)C12CC(COc3ccc([N+](=O)[O-])cc3)ON1OC(COc1ccc([N+](=O)[O-])cc1)C2 (stereo unspecified) | 23.9% | 7.8% | 17.2% | 2.4% | -3.85% | 28.1% |
| O=C(Nc1cccc2ccccc12)O/N=C/c1ccccn1 | -9.3% | -3.4% | -11.4% | 39.3% | -7% | -1.7% |
| O/N=C(/Cc1ccccc1)c1ccccc1 | 26.6% | 33.6% | 11.1% | -17.1% | 5.15% | 17.8% |
| Cc1ccccc1C(=O)c1cc(O)ccc1O | -11.2% | -10.1% | -1.25% | -8% | -16.3% | -5.2% |
| COc1ccccc1NC(=S)N/N=C/c1ccccn1 | -16.6% | 15.9% | 24.4% | 8.95% | 17.7% | 14% |
| O=C1c2ccccc2-c2nc(-c3ccccc3)cc3c2c1nc1ccccc13 | 79% (active) | 51.7% | 67.2% | 64.8% | 75% (active) | -7.15% |
| O=c1[nH]c2ccc([N+](=O)[O-])cc2nc1/C=C(\O)c1ccccc1 | -9.85% | 14.3% | -24.4% | -31.1% | 3.75% | -46.5% |
| O=C(Nc1cccc(C(F)(F)F)c1)c1ccco1 | 34.5% | 9.75% | 28.7% | 3.55% | 11.1% | 17% |
| CC(C)CCCC(C)C1CCC2C3CC(=O)C4C=CCCC4(C)C3CCC12C (stereo unspecified) | 39.1% | 19.5% | 27.6% | 24% | 2.65% | 34% |
| CCOC1(c2ccccc2)NC(=O)NC1(OCC)c1ccccc1 (stereo unspecified) | 14.2% | 5.75% | 18% | -20.1% | 0.05% | -9.6% |
| COc1ccc(-c2oc3cc(OC)c(OC)c(OC)c3c(=O)c2O)cc1O | 62.5% | 50.5% | 77.6% (active) | 44.8% | 65.4% | 70.2% (active) |
